Data on 5 molecules can be found in PubChem BioAssay.

SMILES strings stand for the structures. Activity calls are given as the source filed them.

Test [1] deals with PRMT1 (protein arginine N-methyltransferase 1). As to the kind of experiment: PRMT1 binders on small-molecule microarrays, primary screen, biochemical, small-molecule microarray, 635 nm fluorescence (AID 1088).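 Further: binding of Prmt1 protein to compounds spotted on small-molecule microarray slides.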 The following applies: small-molecule microarray binding, higher = more signal.
The nature of test [2]: yeast growth modulation, basal conditions, primary screen, YJM789 clinical isolate, OD600, 24 h (AID 1089).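 Further: growth of clinical yeast isolate S. cerevisiae YJM 789 seeded 1000 cells per well; test concentration not given here.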 The following applies: S. cerevisiae YJM789 growth, higher = more signal, called active from +8 up or from −8 down.
A short description of test [3]: fission yeast growth modulation, primary screen, strain 972, OD600, 24 h, no modulator (AID 1090).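 Further: basal condition with compound alone and no growth modifier present; test concentration not given here.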 The following applies: S. pombe 972 growth, higher = more signal, called active from +8 up or from −8 down.
Test [4] is described as follows: S. cerevisiae growth modulation with rapamycin, primary screen, strain BY4716, OD600, 96 h (AID 1091). Further: test concentration not given here. The following applies: higher = more signal, called active from +8 up or from −8 down.
For test [5], the target named is Torsin-1A-interacting protein 2 (Homo sapiens) (UniProt Q8NFQ8). As to the kind of experiment: LULL1 binders on small-molecule microarray, primary screen, cell lysate, human LULL1 lysate, 635/667 nm fluorescence (AID 1092).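 Further: probe is lysate of COS7 cells overexpressing human LULL1; score merges per-feature 667 nm fluorescence with signal-to-noise.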 The following applies: hLULL1 lysate binding, 635 nm fluorescence, higher = more signal.
Test [6] is described as follows: E. coli growth modulation, two-sided OD650, primary screen, E. coli filamentation project, strain DRC41, 24 h (AID 1093).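 Further: MC1000 strain lacking acrAB efflux and sulA so SOS filamentation is blocked; test concentration not given here.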 The following applies: OD650, 24 h, higher = more signal, called active from +8 up or from −8 down.
A short description of test [7]: small-molecule microarray binders of probe aLefty2, primary screen, biochemical, biotinylated probe, 635/667 nm fluorescence (AID 1094).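 Further: score merges spot fluorescence near 667 nm with spot signal-to-noise ratio.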 The following applies: higher = more signal.
In test [8] the test system is Noggin (protein binding on small-molecule microarray). As to the kind of experiment: Noggin binders on small-molecule microarray, primary screen, biochemical, 635/667 nm fluorescence (AID 1095).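 Further: score merges 667 nm feature fluorescence with signal to noise over triplicate slides.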 The following applies: 635 nm fluorescence, higher = more signal.
Test [9] deals with Neurogenic locus notch homolog protein 3 (Homo sapiens) (UniProt Q9UM47). As to the kind of experiment: NOTCH3 binders on small-molecule microarray, primary screen, biochemical, 635/667 nm fluorescence (AID 1096). The following applies: NOTCH3 binding, 635 nm fluorescence, higher = more signal.
Test [10] in a line: small-molecule microarray binders of probe aEGFR, primary screen, biochemical, biotinylated probe, 635/667 nm fluorescence (AID 1097).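 Further: probe is a biotinylated anti-EGFR antibody binding compounds printed on slides; score combines fluorescence near 667 nm and signal to noise of each spot.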 The following applies: higher = more signal.
For test [11], the system named is Plasmodium falciparum Sir2 (PF13_0152, Sir2A). As to the kind of experiment: pfSir2 binders on small-molecule microarrays, primary screen, biochemical, small-molecule microarray, 635 nm fluorescence (AID 1098).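 Further: score merges spot fluorescence intensity with its signal-to-noise ratio.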 The following applies: small-molecule microarray binding, fluorescence 635 nm; higher = more signal.
Test [12] can be described thus: small-molecule microarray binders of probe aDKK1, primary screen, biochemical, biotinylated probe, 635/667 nm fluorescence (AID 1099).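 Further: score merges 667nm spot fluorescence with signal to noise across triplicate slides; reference of the scale not given here.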 The following applies: higher = more signal.
Test [13] can be described thus: small-molecule microarray binders of probe aCHRDL2, primary screen, biochemical, biotinylated probe, 635/667 nm fluorescence (AID 1100). The following applies: higher = more signal.
Test [14] in a line: splicing luciferase reporter signal modulators, primary screen, spliceosome inhibition project, cell-based, HEK293, splice +/- reporter (AID 1101).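 Further: HEK293 cells carrying a splicing-competent luciferase reporter gene; test concentration not given here.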 The following applies: luminescence, 24 h, higher = more signal, called active from +8 up or from −8 down. On the technique in general: In a reporter assay the amount or activity of a reporter protein is the signal.
Test [15] deals with Fibroblast growth factor 10 (Homo sapiens) (UniProt O15520). As to the kind of experiment: FGF10 binders on small-molecule microarrays, primary screen, biochemical, small-molecule microarray, 635 nm fluorescence (AID 1102). The following applies: FGF10 binding, fluorescence 635 nm, higher = more signal.
In test [16] the test system is glycogen synthase kinase-3 (GSK3A per assay name; protocol says GSK3B). As to the kind of experiment: GSK3 binders on small-molecule microarrays, primary screen, biochemical, small-molecule microarray, 635 nm fluorescence, GSK3A (AID 1103). Further: the record names both GSK3A and GSK3B. The following applies: small-molecule microarray binding, fluorescence 635 nm; higher = more signal.
Test [17] has as its target Epidermal growth factor receptor (Homo sapiens) (UniProt P00533). As to the kind of experiment: EGFR binders on small-molecule microarrays, primary screen, biochemical, small-molecule microarray, 635 nm fluorescence (AID 1104).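 Further: score merges 667 nm emission intensity with spot signal to noise over triplicate slides.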 The following applies: EGFR binding, higher = more signal.
In test [18] the target is Follistatin-related protein 3 (Homo sapiens) (UniProt O95633). As to the kind of experiment: FSTL3 binders on small-molecule microarrays, primary screen, biochemical, small-molecule microarray, 635 nm fluorescence (AID 1105).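 Further: score merges emission near 667 nm and signal to noise per printed spot across three slides.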 The following applies: FSTL3 binding, higher = more signal.
Test [19] has as its target Dickkopf-related protein 1 (Homo sapiens) (UniProt O94907). As to the kind of experiment: DKK1 binders on small-molecule microarrays, primary screen, biochemical, small-molecule microarray, 635 nm fluorescence scan (AID 1106).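 Further: score merges emission near 667 nm with signal to noise over three replicate slides.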 The following applies: DKK1 binding, higher = more signal.
For test [20], the system named is Inhibin beta A chain (activin A). As to the kind of experiment: INHBA (activin A) binders on microarrays, primary screen, biochemical, small-molecule microarray, 635 nm fluorescence scan (AID 1107).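 Further: mouse activin A protein probed at 4.33 µg/mL on printed slides; score merges bound-protein fluorescence near 667 nm with spot signal-to-noise.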 The following applies: small-molecule microarray binding, higher = more signal.

Dickkopf-related protein 1 (Homo sapiens), sequence (O94907 whole entry, looked up): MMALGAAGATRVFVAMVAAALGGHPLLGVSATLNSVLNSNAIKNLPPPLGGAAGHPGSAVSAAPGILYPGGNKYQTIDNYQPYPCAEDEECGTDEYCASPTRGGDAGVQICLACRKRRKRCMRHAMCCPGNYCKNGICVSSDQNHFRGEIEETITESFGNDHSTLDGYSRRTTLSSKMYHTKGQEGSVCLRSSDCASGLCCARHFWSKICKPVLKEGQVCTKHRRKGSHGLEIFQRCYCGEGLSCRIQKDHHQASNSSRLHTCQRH
Fibroblast growth factor 10 (Homo sapiens), sequence (O15520 whole entry, looked up): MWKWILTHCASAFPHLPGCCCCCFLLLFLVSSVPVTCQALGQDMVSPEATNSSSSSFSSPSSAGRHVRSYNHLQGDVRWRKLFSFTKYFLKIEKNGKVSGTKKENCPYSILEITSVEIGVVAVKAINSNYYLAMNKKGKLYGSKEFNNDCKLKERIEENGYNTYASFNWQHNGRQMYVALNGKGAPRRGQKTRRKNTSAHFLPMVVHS
Follistatin-related protein 3 (Homo sapiens), sequence (O95633 whole entry, looked up): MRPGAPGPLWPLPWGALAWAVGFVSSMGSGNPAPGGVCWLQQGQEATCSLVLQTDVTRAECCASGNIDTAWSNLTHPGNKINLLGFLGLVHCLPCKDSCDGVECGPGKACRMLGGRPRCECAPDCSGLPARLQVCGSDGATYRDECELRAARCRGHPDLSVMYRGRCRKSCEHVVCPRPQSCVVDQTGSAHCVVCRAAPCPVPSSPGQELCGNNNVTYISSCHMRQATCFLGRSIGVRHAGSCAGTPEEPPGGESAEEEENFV
Epidermal growth factor receptor (Homo sapiens), sequence (P00533 whole entry, looked up): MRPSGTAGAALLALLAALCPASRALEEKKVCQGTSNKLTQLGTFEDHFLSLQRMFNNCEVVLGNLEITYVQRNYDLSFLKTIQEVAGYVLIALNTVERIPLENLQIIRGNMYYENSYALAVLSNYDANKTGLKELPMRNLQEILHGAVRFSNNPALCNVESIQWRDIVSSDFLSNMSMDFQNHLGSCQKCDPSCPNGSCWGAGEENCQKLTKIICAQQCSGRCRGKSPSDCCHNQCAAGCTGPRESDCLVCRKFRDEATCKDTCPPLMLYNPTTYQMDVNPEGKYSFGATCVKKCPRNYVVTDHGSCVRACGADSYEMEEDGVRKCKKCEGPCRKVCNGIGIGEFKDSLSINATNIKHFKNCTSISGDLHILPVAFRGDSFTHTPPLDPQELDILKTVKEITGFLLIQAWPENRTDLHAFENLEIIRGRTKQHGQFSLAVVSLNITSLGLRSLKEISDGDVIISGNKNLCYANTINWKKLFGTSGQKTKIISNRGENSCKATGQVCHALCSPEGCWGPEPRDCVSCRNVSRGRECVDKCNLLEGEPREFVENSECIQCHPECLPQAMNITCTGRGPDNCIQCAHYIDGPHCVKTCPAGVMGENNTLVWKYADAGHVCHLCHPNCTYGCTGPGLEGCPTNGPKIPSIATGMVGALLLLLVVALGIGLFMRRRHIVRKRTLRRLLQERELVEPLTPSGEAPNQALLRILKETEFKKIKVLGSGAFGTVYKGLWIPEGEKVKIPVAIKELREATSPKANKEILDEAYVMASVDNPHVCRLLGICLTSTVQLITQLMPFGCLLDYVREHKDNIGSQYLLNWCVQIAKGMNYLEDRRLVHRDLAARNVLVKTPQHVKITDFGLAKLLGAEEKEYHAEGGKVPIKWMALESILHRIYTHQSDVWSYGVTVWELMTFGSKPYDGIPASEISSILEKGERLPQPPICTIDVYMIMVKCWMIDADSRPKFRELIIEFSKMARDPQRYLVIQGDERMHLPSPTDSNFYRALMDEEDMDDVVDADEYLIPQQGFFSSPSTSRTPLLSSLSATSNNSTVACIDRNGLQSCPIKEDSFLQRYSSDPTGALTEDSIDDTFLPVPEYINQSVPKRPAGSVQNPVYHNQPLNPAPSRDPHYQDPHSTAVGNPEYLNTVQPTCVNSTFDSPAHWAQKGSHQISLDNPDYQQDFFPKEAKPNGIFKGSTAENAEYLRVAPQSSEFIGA
Torsin-1A-interacting protein 2 (Homo sapiens), sequence (Q8NFQ8 whole entry, looked up): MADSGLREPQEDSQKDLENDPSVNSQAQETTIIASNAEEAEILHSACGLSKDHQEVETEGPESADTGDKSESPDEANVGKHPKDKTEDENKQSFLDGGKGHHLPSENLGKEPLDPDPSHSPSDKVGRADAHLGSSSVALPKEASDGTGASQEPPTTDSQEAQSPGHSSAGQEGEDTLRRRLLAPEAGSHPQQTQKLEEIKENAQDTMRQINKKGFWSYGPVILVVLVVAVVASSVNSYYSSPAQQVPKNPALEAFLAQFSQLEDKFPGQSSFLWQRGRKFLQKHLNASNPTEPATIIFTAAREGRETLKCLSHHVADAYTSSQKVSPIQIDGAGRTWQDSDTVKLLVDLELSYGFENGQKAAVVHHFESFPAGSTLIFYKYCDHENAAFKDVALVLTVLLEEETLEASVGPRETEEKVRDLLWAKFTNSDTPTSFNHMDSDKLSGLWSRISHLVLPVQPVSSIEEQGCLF
Neurogenic locus notch homolog protein 3 (Homo sapiens), sequence (Q9UM47 whole entry, looked up): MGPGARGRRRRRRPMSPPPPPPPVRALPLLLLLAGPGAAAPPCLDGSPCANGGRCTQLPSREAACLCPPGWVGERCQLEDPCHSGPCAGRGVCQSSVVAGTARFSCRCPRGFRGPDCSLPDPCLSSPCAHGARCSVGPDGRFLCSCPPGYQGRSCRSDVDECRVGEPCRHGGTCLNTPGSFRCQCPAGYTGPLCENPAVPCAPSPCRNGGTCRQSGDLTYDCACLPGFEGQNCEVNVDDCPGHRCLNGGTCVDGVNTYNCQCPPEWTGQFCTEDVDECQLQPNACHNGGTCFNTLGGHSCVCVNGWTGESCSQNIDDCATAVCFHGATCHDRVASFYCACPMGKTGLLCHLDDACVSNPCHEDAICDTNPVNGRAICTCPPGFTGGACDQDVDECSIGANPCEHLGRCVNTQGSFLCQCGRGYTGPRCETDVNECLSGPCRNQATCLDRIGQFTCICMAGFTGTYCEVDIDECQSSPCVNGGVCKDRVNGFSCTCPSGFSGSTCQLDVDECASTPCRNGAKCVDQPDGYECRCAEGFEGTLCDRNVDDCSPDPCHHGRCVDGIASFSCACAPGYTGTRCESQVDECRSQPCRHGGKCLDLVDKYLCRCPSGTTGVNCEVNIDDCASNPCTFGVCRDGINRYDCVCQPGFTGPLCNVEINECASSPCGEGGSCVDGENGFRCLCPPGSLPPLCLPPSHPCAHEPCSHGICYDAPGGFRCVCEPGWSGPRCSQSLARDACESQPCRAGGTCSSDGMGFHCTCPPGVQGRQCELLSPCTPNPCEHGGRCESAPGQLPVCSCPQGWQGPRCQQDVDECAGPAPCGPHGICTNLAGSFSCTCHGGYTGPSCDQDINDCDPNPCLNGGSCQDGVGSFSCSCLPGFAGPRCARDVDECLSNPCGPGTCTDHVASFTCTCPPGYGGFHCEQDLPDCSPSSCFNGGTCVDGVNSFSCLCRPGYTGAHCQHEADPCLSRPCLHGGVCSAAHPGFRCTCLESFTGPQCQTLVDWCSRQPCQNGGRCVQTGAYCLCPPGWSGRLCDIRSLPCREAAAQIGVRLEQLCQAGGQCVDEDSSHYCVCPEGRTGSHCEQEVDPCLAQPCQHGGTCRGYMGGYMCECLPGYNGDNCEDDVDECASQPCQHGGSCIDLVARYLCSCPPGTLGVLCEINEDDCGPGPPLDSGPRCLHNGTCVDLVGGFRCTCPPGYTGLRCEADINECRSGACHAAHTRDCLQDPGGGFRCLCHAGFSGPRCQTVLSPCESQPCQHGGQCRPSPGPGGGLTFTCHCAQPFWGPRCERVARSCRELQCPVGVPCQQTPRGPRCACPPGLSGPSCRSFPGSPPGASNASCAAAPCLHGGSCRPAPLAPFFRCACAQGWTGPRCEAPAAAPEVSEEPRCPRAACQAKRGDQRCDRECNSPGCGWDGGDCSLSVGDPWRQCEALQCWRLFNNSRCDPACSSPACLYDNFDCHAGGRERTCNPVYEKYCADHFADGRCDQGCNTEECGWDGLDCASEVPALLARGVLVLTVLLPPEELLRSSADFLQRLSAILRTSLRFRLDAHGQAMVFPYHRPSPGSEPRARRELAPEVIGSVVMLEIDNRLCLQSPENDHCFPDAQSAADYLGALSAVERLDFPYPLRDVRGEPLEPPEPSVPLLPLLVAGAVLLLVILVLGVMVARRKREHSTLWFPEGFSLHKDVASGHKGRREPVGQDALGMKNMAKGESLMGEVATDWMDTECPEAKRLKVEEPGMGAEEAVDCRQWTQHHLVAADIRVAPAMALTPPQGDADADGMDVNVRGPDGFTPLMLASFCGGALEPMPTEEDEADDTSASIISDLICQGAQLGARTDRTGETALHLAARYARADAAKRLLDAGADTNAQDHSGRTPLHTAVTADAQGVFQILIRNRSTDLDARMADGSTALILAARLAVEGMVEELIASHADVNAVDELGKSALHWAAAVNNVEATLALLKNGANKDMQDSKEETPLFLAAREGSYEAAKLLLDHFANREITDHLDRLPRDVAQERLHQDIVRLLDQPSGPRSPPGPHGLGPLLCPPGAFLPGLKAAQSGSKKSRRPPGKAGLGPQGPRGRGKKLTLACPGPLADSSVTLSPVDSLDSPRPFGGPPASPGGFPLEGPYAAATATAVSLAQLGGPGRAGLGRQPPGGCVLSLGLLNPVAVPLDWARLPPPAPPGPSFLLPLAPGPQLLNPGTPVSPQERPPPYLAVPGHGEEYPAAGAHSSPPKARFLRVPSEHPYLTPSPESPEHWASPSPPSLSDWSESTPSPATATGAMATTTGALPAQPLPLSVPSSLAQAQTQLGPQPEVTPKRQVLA

For `O=C1[C@H]2[C@H]3[C@H](O)[C@H](O)CC(=NOCc4ccccc4)[C@@H]3CC[C@H]2C(=O)N1c1ccc(F)cc1F`, the composite z-score was -0.755 in test [1]; 0.324 in test [5]; -0.205 in [7]; 0.358 in [8]; -0.283 in test [9]; -0.125 in test [10]. For the same molecule, the composite z-score in [11] is 0.0102; in test [12] it was -0.376; in [13] it was -0.554; in test [15], 0.224; in test [16] it was -0.0906; in test [17] it was 0.208. The figures for the composite z-score in [18], in test [19] and in [20] were 0.286, 0.347 and -0.178, respectively. Besides, the z-score was -1.94 (inactive) in test [2]; -0.469 (inactive) in [3]; -0.996 (inactive) in test [4]; -0.778 (inactive) in test [6]; -1.29 (inactive) in test [14].
Consider `CCOC(=O)[C@H](Cc1ccccc1)NC(=O)CCC1CC(OC(=O)NCc2ccc3c(c2)OCO3)CC2(CCCC(COC(=O)NCCc3ccccc3OC)O2)O1` (stereo not given in full), for which the composite z-score in [1] was 1.49; in test [5], 2.67; in test [7], -0.112; in [8] it was 0.679; in test [9], 1.08; in test [10], 0.0287. Moreover, the composite z-score in test [11] is 0.604; in test [12], -0.0864; in test [13], -0.465; in test [15] it was 0.977; in test [16], 1.23; in [17], 0.539. Moreover, the figures for the composite z-score in [18], in test [19] and in [20] were 1.35, 0.759 and 0.0493, respectively. The z-score in [2] is 0.163 (inactive); in [3], 1.07 (inactive); in test [4], 1.52 (inactive); in test [6] it was -0.324 (inactive); in test [14] it was 0.222 (inactive).
On to `C=Cc1ccc([C@H]2N[C@H](C(=O)O)CC[C@@H]2C)cc1`, for which the composite z-score in test [1] is -1.29; in test [5], -0.447; in [7], 0.0772; in [8], 0.0295; in test [9] it was 0.417; in test [10], -0.0349. Further, the composite z-score in test [11] is -0.642; in [12] it was 0.178; in test [13], 0.02; in [15] it was 0.741; in test [16], -0.88; in test [17], 0.14. For the same molecule, the composite z-score amounted to 0.505 in test [18], 0.723 in test [19] and 0.363 in [20]. For the same molecule, the z-score was -0.382 (inactive) in test [2]; -0.261 (inactive) in test [3]; -0.676 (inactive) in test [4]; 0.58 (inactive) in test [6]; 0.0747 (inactive) in [14].
As to `CCOC(=O)[C@H](CC(C)C)NC(=O)CCC1CC(OC(=O)NCc2cccc3ccccc23)CC2(CCCC(COC(=O)NCCCN3CCCC3=O)O2)O1` (stereo not given in full), the composite z-score in test [1] is 1.4; in test [5] it was 1.68; in test [7] it was -0.0998; in test [8], 0.822; in test [9], 1.12; in test [10], -0.0238. Further, the composite z-score was 0.389 in test [11]; -0.171 in test [12]; -0.38 in test [13]; 0.408 in test [15]; 0.819 in test [16]; 0.384 in [17]. Besides, the composite z-score is 0.787 in [18], 0.583 in [19] and 0.0612 in test [20]. Further, the z-score was -0.139 (inactive) in test [2]; 0.409 (inactive) in test [3]; -0.224 (inactive) in test [4]; -0.165 (inactive) in test [6]; -0.406 (inactive) in test [14].
As to `CCOC(=O)[C@H](CC(C)C)NC(=O)CCC1CC(OC(=O)NCCc2ccc(F)cc2)CC2(CCCC(COC(=O)NCCc3ccc(Cl)cc3)O2)O1` (stereo not given in full), the composite z-score is 1.26 in [1]; 1.97 in test [5]; -0.0021 in test [7]; 0.948 in test [8]; 0.773 in test [9]; -0.123 in [10]. Also, the composite z-score is 0.654 in test [11]; -0.26 in [12]; -0.681 in test [13]; 0.675 in [15]; 0.46 in test [16]; 0.517 in [17]. For the same molecule, the composite z-score in [18] is 0.79; in test [19] it was 0.483; in [20], -1.71. Also, the z-score in test [2] is -0.623 (inactive); in test [3], 0.485 (inactive); in test [4] it was -0.518 (inactive); in [6] it was -0.296 (inactive); in test [14], 0.0483 (inactive).
